Data: PubChem BioAssay (NCI)
Compounds without any hit were thinned out: in the full panel of roughly 79,000, 15% have a hit. Unmarked numbers belong to inactive results. Activity calls are given as the source filed them. Rule as the data show it: active = growth inhibition above about 70%; inactive = the rest.

Experiment: NCI Yeast Anticancer Drug Screen. Data for the rad18 strain (AID 177)
Settings: S. cerevisiae rad18 mutant growth inhibition, active compounds read high
Description: Growth inhibition of yeast strains with defined genetic alterations is measured as a screen for potential anti-cancer activity. Selected strains with alterations in DNA damage repair or cell cycle control were exposed to compounds and growth inhibition was measured relative to vehicle treated controls. The strain used in this assay is rad18

| SMILES | growth inhibition (at 1.2 µM) [%] | growth inhibition (at 3.7 µM) | growth inhibition (at 11.0 µM) | growth inhibition (at 33.0 µM) | growth inhibition (at 100.0 µM) |
| --- | --- | --- | --- | --- | --- |
| Cc1ccc2ccc(O)cc2c1 | -21 | -32% | -22% | -23% | 69% |
| [N-]=N[N+]#I1OC(C(F)(F)F)(C(F)(F)F)c2ccccc21 | 62 | 89% (active) | 98% (active) | 99% (active) | 99% (active) |
| CCC(C(=O)O)C1=C(c2ccccc2)CCc2ccccc21 (stereo not given) | 8 | 27% | 97% (active) | 99% (active) | 82% (active) |
| O=CC=C(c1ccccc1)c1ccccc1 | 20 | 26% | 25% | 34% | 98% (active) |
| N#Cc1c(N)[nH]c2ccc(Sc3ccccc3)cc12 | 12 | 37% | 87% (active) | 95% (active) | 96% (active) |
| Cc1ccc(S(=O)(=O)NCCSS(=O)(=O)c2ccc(C)cc2)cc1 | -2 | 6% | 12% | 99% (active) | 94% (active) |
| CCN(CC)[P+](c1ccccc1O)(N(CC)CC)N(CC)CC | -6 | 37% | 53% | 59% | 90% (active) |
| CCCCCCCCC/C=C/C=C/C(=O)NCC(=O)NC1C(O)C(O)C(Nc2ncnc3nc[nH]c23)OC1C(O)CO (stereo not given) | -7 | 7% | 21% | 53% | 48% |
